Inconclusive results are not listed. A number with no mark means an inactive call. Calls of active or inactive are those of the source. The call rests on the fitted dose curve; in most records, active means well fitted inhibition curve with a large enough effect; inconclusive means small, poorly fitted or top-dose-only effect; inactive means no such curve, though single readings can be large or run the other way.
Potency means the concentration at half of the fitted maximal effect.

This assay in a line: qHTS to identify inhibitors of the type 1 interferon - major histocompatibility complex class I in skeletal muscle: primary screen against the NCATS Mechanism Interrogation Plate v5.0 (MIPE) Libary (AID 1347411). Further: nearly all actives have a fitted effect of over 65% in size.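 On activity change, negative = inhibition: plate controls were vehicle for no effect and reference inhibitor for full effect.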 Particulars: iHSKM cells + IFN-b, HiBiT-tagged MHC-I luminescence, 24 h; series mostly up to 45.8 µM; activity change, negative = inhibition: at the top concentration. Put shortly:
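IFN-beta-driven (4 ng/ml) HLA-B-HiBit expression in CRISPR-tagged C25cl48 myoblasts; compounds 11-pt, 1:3, max 46 uM, 24 hr exposure; lytic NanoLuc complementation luminescence.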
On to `C=C1C(=O)[C@@]23C(CC[C@@H]1[C@H]2O)[C@@]12CO[C@]3(O)[C@@H](O)[C@@H]1C(C)(C)CC[C@@H]2O` (stereo partly drawn), for which the Potency is 6.58 µM (active).

Regarding `Cc1cnc(C(=O)O)c[n+]1[O-]`, the “activity change, negative = inhibition” value is -11.2%.

On to `c1ccc2c(Cc3c[nH]c4ccccc34)c[nH]c2c1`, for which the “activity change, negative = inhibition” value is -8.37%.

Consider `CC1CCC(C(=O)N(c2cc(C#CC(C)(C)C)sc2C(=O)O)C2CCC(O)CC2)CC1` (stereo not drawn), for which the “activity change, negative = inhibition” value is -24%.

With `COCCOc1nc(-c2ccc(Cl)c(Cl)c2)n(-c2ccc(NC(=O)CCl)cc2)n1`, the Potency was 5.23 µM (active).

With `COC1CCC(N(C(=O)C2CCC(C)CC2)c2cc(C3=CCCCC3)sc2C(=O)O)CC1` (stereo not drawn), the “activity change, negative = inhibition” value is -5.12%.

As to `C=C1C(=O)OC(CCCCCCCC)C1C(=O)O` (stereo not drawn), the Potency is 18.6 µM (active).

For `Nc1ncnc2c1nc(Cl)n2[C@@H]1O[C@H](CO)[C@@H](O)[C@@H]1O`, the “activity change, negative = inhibition” value is -4.52%.

On to `CC(C)(C(=O)NCC(F)(F)C(F)(F)F)C(=O)N[C@@H]1C(=O)Nc2ccccc2-c2ccccc21`, for which the “activity change, negative = inhibition” value was 0.863%.

In the case of `COc1cc(NC(=O)c2ccc(-c3ccc(Cl)cc3)o2)cc(OC)c1`, the “activity change, negative = inhibition” value was -19.3%.

With `O=C(Nc1ccccc1-c1cn2c(CN3CCNCC3)csc2n1)c1cnc2ccccc2n1`, the Potency was 14.7 µM (active).

On to `COc1cc(N2CCC(N3CCN(C)CC3)CC2)ccc1Nc1ncnc(Nc2ccccc2S(=O)(=O)C(C)C)n1`, for which the Potency is 4.15 µM (active).

On to `N#Cc1ccc(NC(=O)Nc2ccccc2Br)c2n[nH]nc12`, for which the “activity change, negative = inhibition” value was -21.6%.

On to `O=C(O)c1ccccc1C(=O)Nc1ccc(-c2ccccc2)cc1`, for which the Potency is 29.4 µM (active).

On to `O=C(CCN1CCN(C(=O)OCc2cc(Cl)cc(Cl)c2)CC1)c1ccc2[nH]c(=O)oc2c1`, for which the “activity change, negative = inhibition” value was -0.0304%.

Regarding `O=C1C(Cl)=C(NCCN2CCOCC2)C(=O)c2ncccc21`, the Potency was 2.94 µM (active).

For the compound `Cc1ccc(C(C)(O)c2nc3ccccc3s2)c(C)c1` (stereo not drawn), the “activity change, negative = inhibition” value was -14.8%.

As to `Cc1c(NC(=O)c2ccc(C(C)(C)C)cc2)cccc1-c1cn(C)c(=O)c(Nc2ccc(C(=O)N3CCOCC3)cc2)n1`, the “activity change, negative = inhibition” value was -11.8%.

Take `Nc1ncnc2ccccc12`: the “activity change, negative = inhibition” value was -9.59%.

For the compound `CCn1c(C(=O)N(C2CC2)C2CC2)cc2c3c(ncn3C)c(Nc3cc(C)n(C)n3)nc21`, the “activity change, negative = inhibition” value is -12.3%.

In the case of `N#CC1(c2ccc(NC(=O)c3cccnc3NCc3ccncc3)cc2)CCCC1`, the “activity change, negative = inhibition” value was -5.65%.

As to `CC(C)(C)COc1ccc(-n2cc(C(=O)O)cn2)cc1C#N`, the “activity change, negative = inhibition” value is -3.52%.

Consider `C[C@]12CCC3c4ccc(O)cc4CCC3C1CCC2=O` (stereo partly drawn), for which the “activity change, negative = inhibition” value is -27.6%.

Regarding `CC(C)[C@H](CO)Nc1nc(Nc2ccc(C(=O)O)c(Cl)c2)c2ncn(C(C)C)c2n1`, the “activity change, negative = inhibition” value was -11.5%.

For `COc1cc(N2CCC(N3CCN(C)CC3)CC2)ccc1Nc1ncc(Cl)c(Nc2ccccc2S(=O)(=O)C(C)C)n1`, the Potency is 18.6 µM (active).

Consider `COc1cccc([C@@H](C)NCCCc2ccccc2Cl)c1`, for which the “activity change, negative = inhibition” value was 35.3%.

As for `CC1(C)CCC(CN2CCN(c3ccc(C(=O)NS(=O)(=O)c4ccc(NCC5CCOCC5)c([N+](=O)[O-])c4)c(Oc4cnc5[nH]ccc5c4)c3)CC2)=C(c2ccc(Cl)cc2)C1`, the “activity change, negative = inhibition” value is -11.8%.

Consider `N[C@H](CSC(c1ccccc1)(c1ccccc1)c1ccccc1)C(=O)O`, for which the “activity change, negative = inhibition” value is -22.2%.

In the case of `O=C(NCc1ccncc1)C12C[C@H]3C[C@@H](C1)CC(c1ccc(Cl)cc1)(C3)C2`, the “activity change, negative = inhibition” value was -9.19%.

As to `COc1ccc(-c2coc3cc(O)cc(O)c3c2=O)cc1`, the Potency is 16.5 µM (active).

`COc1ccc(-c2nc(N3CCOCC3)c3sc(CN(C)c4ncc(C(=O)NO)cn4)cc3n2)cn1`: the Potency is 0.033 µM (active).

On to `O=C(NC1CCOCC1)c1ccc(-c2cc(-c3cn[nH]c3-c3ccccn3)ccn2)cc1`, for which the “activity change, negative = inhibition” value is -2.57%.

For `NC(=O)[C@@H](CCC(F)(F)F)N(Cc1ccc(-c2ncon2)cc1F)S(=O)(=O)c1ccc(Cl)cc1`, the “activity change, negative = inhibition” value was -19.8%.
